According to PubChem BioAssay AID779 (Sanford-Burnham Center for Chemical Genomics, 2007):
Unmarked numbers belong to inactive results. The rule behind the calls is not given here.

Experiment: placental alkaline phosphatase inhibitors, dose response, counter-screen, biochemical, colorimetric (AID 779)
Conditions: PLAP counter-screen, colorimetric OD read-out
`C/C(=C\C(=O)c1ccccc1)NNc1nc2ccccc2s1` gave an IC50 greater than 50 µM. In the case of `CCC(C)N1C(=O)/C(=C/c2c(NCCCOC(C)C)nc3c(C)cccn3c2=O)SC1=S` (stereo unspecified), the IC50 is reported as greater than 50 µM. For `O=C(NCCc1ccccc1)c1ccc2nc(-c3ccco3)c(-c3ccco3)nc2c1`, the IC50 was greater than 50 µM. `CCOC(=O)c1cc(-c2ccc(/C=C3/C(=O)NC(=O)C(C#N)=C3C)o2)ccc1Cl` showed an IC50 greater than 50 µM. Work on `Cc1cc2ccccc2n1CCNC(=O)c1ccccc1` yielded an IC50 greater than 50 µM. Compound `Cc1c(NC(=S)N/N=C/c2cccc(O)c2)c(=O)n(-c2ccccc2)n1C` has an IC50 greater than 50 µM. Compound `Cc1ccccc1C(=O)c1cccn1CC(=O)NCC1CCCO1` (stereo unspecified) has an IC50 greater than 50 µM. `Cc1ccc(C)c(N(CC(=O)N/N=C/c2ccc(-c3ccc([N+](=O)[O-])cc3)o2)S(=O)(=O)c2ccccc2)c1` gave an IC50 greater than 50 µM. Compound `COc1ccc2sc3ccccc3c(=O)c2c1OC` has an IC50 greater than 50 µM. Compound `Cc1cccc2cc(/C=C3\N=C(c4ccccc4)OC3=O)c(N3CCOCC3)nc12` has an IC50 greater than 50 µM. `CCN(CCO)c1nc(SC)nc2c1sc1nc(-c3ccco3)c3c(c12)CCC3` gave an IC50 greater than 50 µM. `COc1ccc2oc(/C=C/N(C)C)c(C(=O)c3ccc(Cl)cc3)c2c1` gave an IC50 greater than 50 µM. For `CCCCN1C(=O)/C(=C/C=C2\N(C)c3ccccc3C2(C)C)SC1=S`, the IC50 was greater than 50 µM. `CCC(C)COC(=O)C(C#N)c1nc2ccccc2nc1N1CCCCC1` (stereo unspecified) gave an IC50 greater than 50 µM. For `Cn1c(=O)[nH]c(=O)c2c1nc1n2CCN1Cc1ccccc1`, the IC50 was greater than 50 µM. For `O=C(O)c1ccc(CN(c2ccccn2)S(=O)(=O)c2ccccc2)cc1`, the IC50 was greater than 50 µM. Compound `CCn1c(SCc2nc(-c3ccccc3)no2)nnc1-c1cccs1` has an IC50 greater than 50 µM. Compound `CC(C)CC(C(=O)Nc1oc(-c2ccco2)c(-c2ccco2)c1C#N)N1C(=O)c2ccccc2C1=O` (stereo unspecified) has an IC50 greater than 50 µM. For `COc1ccc(S(=O)(=O)Nc2cc(Sc3ncn[nH]3)c(O)c3ccccc23)cc1`, the IC50 was greater than 50 µM. Compound `CCCCn1nc(-c2ccccc2)c2nc3ccccc3nc21` has an IC50 greater than 50 µM. In the case of `CSc1ccccc1N=Cc1nc(-c2ccccc2)oc1O`, the IC50 is reported as greater than 50 µM. `COc1ccc(N(C(=O)c2ccco2)S(=O)(=O)c2cc(Cl)c(Cl)cc2Cl)cc1` gave an IC50 greater than 50 µM. Compound `Clc1ccccc1CSc1nnc(-c2ccco2)c(-c2ccco2)n1` has an IC50 greater than 50 µM. For `O=C1/C(=C\c2ccco2)SC(=S)N1Cc1ccccc1`, the IC50 was greater than 50 µM. With `C=CCn1c(=O)/c(=C/c2cc(OC)c(OC)c(OC)c2)s/c1=C(/C#N)c1nc2ccccc2n1C` the IC50 was greater than 50 µM. For `Cc1ccc(-n2c(C)nc3oc4ccccc4c(=O)c3c2=O)cc1`, the IC50 was greater than 50 µM. Work on `CCSc1nnc(-c2sc3nnc(-c4ccccc4)c(-c4ccccc4)c3c2N)o1` yielded an IC50 greater than 50 µM. With `CC1Cc2ccccc2N1Cc1nc2cc(C(F)(F)F)ccc2c(=O)[nH]1` (stereo unspecified) the IC50 was greater than 50 µM. Compound `CCN1/C(=C/c2ccc3cccc(C)c3[n+]2CC)Sc2ccccc21` has an IC50 greater than 50 µM. In the case of `CSc1nc(SCCO)c2sc3nc(-c4ccco4)c4c(c3c2n1)CC(C)(C)OC4`, the IC50 is reported as greater than 50 µM. Compound `COc1cccc(C2(CSc3nnc(-c4cc(OC)c(OC)c(OC)c4)o3)OCCO2)c1` has an IC50 greater than 50 µM.
